Test results: paper PMC5540273 (PLoS ONE, 2017)

How the values were obtained:
Settings in all cases: concentration: 1 μM, replicates: in singlicate; n = 1
[1] = tested on: SRPK2
[2] = tested on: SRPK3
[3] = tested on: STK16
[4] = tested on: STK33
[5] = tested on: STK35
[6] = tested on: STK36
[7] = tested on: STK39
[8] = tested on: SYK
[9] = tested on: SgK110
[10] = tested on: T1, TAK1
T1 construct: gene MAP3K7

[11] = tested on: TAOK1
[12] = tested on: TAOK2
[13] = tested on: TAOK3
[14] = tested on: TBK1
[15] = tested on: TEC
[16] = tested on: TESK1
[17] = tested on: TGFBR1
[18] = tested on: TGFBR2
[19] = tested on: TIE1
[20] = tested on: T2, TIE2
T2 construct: gene TEK
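Note: KINOMEscan kinase panel screen.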

Structure (SMILES)	%Inh [1] [%]	%Inh [2] [%]	%Inh [3] [%]	%Inh [4] [%]	%Inh [5] [%]	%Inh [6] [%]	%Inh [7] [%]	%Inh [8] [%]	%Inh [9] [%]	%Inh [10] [%]	%Inh [11] [%]	%Inh [12] [%]	%Inh [13] [%]	%Inh [14] [%]	%Inh [15] [%]	%Inh [16] [%]	%Inh [17] [%]	%Inh [18] [%]	%Inh [19] [%]	%Inh [20] [%]
COc1ccc2cc(-c3nc(-c4ccccc4C(C)C)[nH]c3-c3ccncc3)ccc2c1 [SB-660566]	0	0	9	0	38	41	31	10	0	0	0	0	0	0	17	32	80	42	69	97
COc1ccc(Nc2nccc(N3CCC(NC(=O)C(C)c4ccc(Cl)cc4)C3)n2)cc1 (centres unmarked) [GSK1379735]	0	34	0	0	7	1	13	25	0	0	0	0	0	4	14	3	23	0	35	8
Nc1cccc(-c2ccc3c(N)n[nH]c3c2)n1 [GSK2192730]	0	0	27	0	0	0	1	0	0	43	1	0	0	18	0	13	3	0	0	0
O=C1NC(=O)C(c2ccc(Cl)cc2)=C1Nc1cccc(Cl)c1 [SB-317651]	3	8	0	0	0	2	17	0	0	34	15	2	15	15	0	22	0	8	0	6
Cc1nccc(-c2c(-c3ccc(F)cc3)ncn2CCCN2CCOCC2)n1.Cl [SB-282975]	0	0	0	14	0	10	28	28	26	26	4	12	0	16	15	37	1	0	0	99.9
COc1nccc(-c2c(-c3ccc(F)cc3)ncn2CCCN2CCOCC2)n1 [SB-282852]	26	23	9	0	0	0	6	0	0	43	0	0	0	19	0	8	20	0	0	33
CNc1nc(-c2ccc3c(N)n[nH]c3c2)cc(N2C[C@@H](C(=O)NC3CCCCC3)OC[C@H]2C)n1 [GSK2375584]	30	0	16	13	0	22	6	26	0	0	0	1	0	28	12	11	20	0	2	0
CC(C)c1cc(-c2ccc3c(N)n[nH]c3c2)nc(N)n1 [GSK2250882]	0	29	21	0	0	0	0	0	0	1	0	0	0	13	0	35	0	0	0	0
Cc1ccc(NC(=O)Nc2ccc(Cl)c(C(F)(F)F)c2)cc1-c1ccc(C(=O)Nc2ccncc2)cc1 [GSK1398470]	0	23	0	6	8	37	0	13	0	0	0	0	0	17	8	23	0	7	6	0
CCc1ccc(-c2ccc3c(c2)-c2n[nH]cc2S(=O)(=O)N3C)cc1	14	0	0	0	15	0	0	19	0	0	0	27	0	0	0	15	0	0	0	20
